This is a sample that favours compounds with a hit; in the whole collection about 6.7% have one here.
BoNT A protease: BoNT A light chain protease inhibition; inhibition, % at 10 µM; 360,000 tested, 0.17% active; multiplex microsphere protease substrate cleavage, flow cytometry; AID 588499
Autofluor counter: flagged as autofluorescent in microsphere protease counterscreen; 360,000 tested, 3.1% active; fluorescence intensity (test concentration not listed); compound autofluorescence counterscreen, microsphere flow cytometry; stronger effect = higher value; in the data active = fluorescence intensity above about 16000; inconclusive = no clear call, values can overlap the other calls
BoNT-F LC inh: blocks Botulinum neurotoxin F light chain protease. Multiplex microsphere protease cleavage assay, flow cytometry. inhibition, % at 10 µM. 360,000 tested, 0.22% active. AID 588497; in the data active = inhibition above about 35%, passing the limit was not always enough; inconclusive = no clear call, values can overlap the other calls
GDH-TPI inh: counter-screen for M. tuberculosis FBA inhibitors: GDH-TPI coupled enzymes; AID 588335; 360,000 tested, 1.2% active; inhibition, % at 4.8 µM; GDH-TPI coupled enzyme counterscreen, NADH absorbance; in the data active = inhibition above about 30%
Anthrax LF prot: blocks Bacillus anthracis lethal factor protease; multiplex microsphere protease cleavage assay, LF; inhibition, % at 10 µM; 360,000 tested, 0.12% active
FBA Mtb inh: inhibits M. tuberculosis FBA enzyme. inhibition, % at 1 µM. 360,000 tested, 2.3% active. AID 588726. P9WQA3. purified M. tuberculosis FBA, fluorescence read-out; in the data active = inhibition above about 27%
Target sequence (P9WQA3 whole entry, looked up): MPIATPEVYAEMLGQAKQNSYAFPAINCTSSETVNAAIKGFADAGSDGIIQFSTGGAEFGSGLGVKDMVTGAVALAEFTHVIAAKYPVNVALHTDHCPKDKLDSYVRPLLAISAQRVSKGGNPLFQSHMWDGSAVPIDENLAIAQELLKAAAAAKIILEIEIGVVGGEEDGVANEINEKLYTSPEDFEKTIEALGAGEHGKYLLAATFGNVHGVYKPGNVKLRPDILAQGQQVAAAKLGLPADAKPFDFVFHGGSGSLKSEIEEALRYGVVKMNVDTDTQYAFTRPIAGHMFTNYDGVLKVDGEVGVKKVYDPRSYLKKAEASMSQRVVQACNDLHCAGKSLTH
Each line names hits and unclear results; the compound was inactive in the other large screens. Rule as the data show it, unless noted: active = inhibition above about 30%; inconclusive = no clear call, values can overlap the other calls; inactive = below that.

c1ccc(-c2csc(-c3ccncc3)n2)cc1	none
CCC(=O)Nc1sc2c(c1C(N)=O)CCC2	Autofluor counter 23030
COc1ccc2c(c1)[nH]c1c(=O)n(/N=C/c3ccc(OC)c(CN4CCCC4)c3)cnc12	GDH-TPI inh 54
O=C(O)CCc1nn2c3ccccc3n(CCN3CCCCC3)c2nc1=O	Autofluor counter 17537
COc1cc(NC(=O)/C=C/c2ccccc2)c(C(=O)O)cc1OC	GDH-TPI inh 44
c1ccc(-c2ccc(C3=Nn4c(nnc4-c4cc(-c5ccccc5)n[nH]4)SC3)cc2)cc1	Autofluor counter 18459, GDH-TPI inh 44.2
CCCCOc1ccc(/C=C/C(=O)NCCc2nc3ccccc3[nH]2)cc1	Autofluor counter 21858
CC(C)/C=C1\CC/C(=C\c2ccc(N(C)C)cc2)C1=O	BoNT A protease 34
COc1ccc(OCC#CCN2CC(C)OC(C)C2)cc1 (stereo not drawn)	none
CCC(C)Sc1nc2c(cnn2-c2ccccc2)c(=O)[nH]1 (stereo not drawn)	none
CC1CCCCN1CCCNC(=O)CN1C(=O)CSc2ccc(S(=O)(=O)N3CCOCC3)cc21 (stereo not drawn)	none
Cc1[nH]n(-c2ccc([N+](=O)[O-])cc2)c(=O)c1C=NCC1CCCO1 (stereo not drawn)	none
CCc1ccc(S(=O)(=O)ON2C(=O)c3ccccc3C2=O)cc1	FBA Mtb inh 30
CCCOc1ccc(-c2nnn(CC(=O)N3CCCCC3)n2)cc1	none
CCCC(=O)Nc1nnc(SCC)s1	none
O=C(Nc1ccccc1)NC1(C(=O)NCc2ccc3c(c2)OCO3)CCCCC1	Autofluor counter 22677
Cc1c(Cc2ccccc2)c(=O)oc2cc(OCC(=O)N3CCC(C(=O)O)CC3)ccc12	GDH-TPI inh 32, FBA Mtb inh 148
Cc1ccccc1C(=O)N1CCN(c2nc(N3CCOCC3)nc(N3CCOCC3)n2)CC1	none
Cc1ccc(C(=O)N(CCc2ccccc2)Cc2ccccc2)cc1S(=O)(=O)N1CCCCC1	none
Oc1c(C=C2N=c3ccccc3=N2)sc(=S)n1C1CCCC1	BoNT A protease 70, Anthrax LF prot 39
O=C(Nc1cccnc1)c1ccc2c(c1)C(=O)N(Cc1cccnc1)C2=O	Autofluor counter 23004
O=C(N/N=C\c1c(O)ccc2ccccc12)c1cncc(Br)c1	BoNT A protease 42
O=C(/C=C/c1cccc(F)c1)NC1CCN(Cc2ccccc2)CC1	none
CCn1c(CNc2ccc(F)cc2)nnc1SCC(=O)Nc1ccc(OC)cc1	none
O=C(CSc1nnc(CNC(=O)c2cccc(C(F)(F)F)c2)o1)NCC1CCCO1 (stereo not drawn)	none
NC(=NC(=O)c1ccc(OCC(F)(F)F)nc1)c1ccccc1	none
Cc1ccccc1N(CC(=O)NC1CCCC1)C(=O)CS(=O)CC(=O)Nc1ccc2c(c1)OCO2 (stereo not drawn)	Autofluor counter 20092
CC(Oc1ccc(Cl)cc1Cl)c1nc(-c2ccc(NC(=O)c3ccncc3)cc2)no1 (stereo not drawn)	Autofluor counter 21041
O=C(N/N=C/c1ccc([N+](=O)[O-])o1)c1cc2ccccc2o1	GDH-TPI inh 37 (no result: BoNT A protease, Autofluor counter, BoNT-F LC inh, Anthrax LF prot)
Cc1[nH]c(=O)[nH]c(=O)c1CSc1nnc([C@@H](NC(=O)OC(C)(C)C)C(C)C)o1	none
CCCC(=O)Nc1cc(-c2cn3cccnc3n2)ccc1OC	Autofluor counter 18918
O=C(CSc1ccccc1)Nc1cccc(NC(=O)c2ccco2)c1	none
CC(C)CNc1ncnc2c1sc1nc(N3CCOCC3)c3c(c12)CC(C)(C)OC3	none
COc1cc(C(=O)NCCC(=O)NCCCN2CCCCC2)cc(OC)c1OC	Autofluor counter 25617
CCNC(=O)n1nccc1C(C)Oc1ccccc1 (stereo not drawn)	Autofluor counter 21929
COCc1cc(C)nc(OCC(=O)N/N=C/c2ccc(O)cc2O)c1C#N	GDH-TPI inh 34.7
CCc1ccc(NC(=O)CCc2nc3cccnc3n2Cc2ccc(OC)cc2)cc1	none
O=C1c2cccc([N+](=O)[O-])c2C(=O)N1C1CCCCC1	none
N#C/C(=C/c1ccc(N2CCCCC2)o1)C(=O)Nc1ccc2ccccc2c1	Autofluor counter 60126, BoNT-F LC inh 65, Anthrax LF prot 39
COc1ccc(CNCCC2(O)CC(C)N(C)CC2C)cc1OC (stereo not drawn)	BoNT-F LC inh inconclusive
COc1ccc2c(c1)Cc1sc(NC(=O)c3cccs3)nc1-2	Autofluor counter 18806

Bioassay records: PubChem, several laboratories
